# Screening results (PubChem)
# In the library only some 1.5% were active in any assay of this set; here they are far more common.
# Mac1 fbg enh: enhancers of human CD11b/CD18 binding to fibrinogen; P05107+P11215; K562 CD11b/CD18 adhesion to fibrinogen, ATPlite luminescence; activation, % at 10 µM; 93,000 compounds, 0.07% hits;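 active = 10 µM primary screen giving 50% or more activity, confirmed by 40% or more on retest at that dose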
# PLAP act: activators of human placental alkaline phosphatase; P05187; purified PLAP enzyme, luminescent substrate read-out; active compounds read high; activation fold at 20 µM; 96,000 compounds, 1.2% hits; in the data active = activation fold above about 2
# Mac1 fbg inh: inhibitors of human CD11b/CD18 binding to fibrinogen; 93,000 compounds, 0.54% hits; AID 1497; inhibition, % at 10 µM; K562 CD11b/CD18 adhesion to fibrinogen, ATPlite luminescence; Mn2+ added to activate the integrin;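 active = primary inhibition of 50% or more at 10 µM, then 40% or more on retest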
# HePTP inhibitor: inhibitors of human HePTP phosphatase. recombinant HePTP phosphatase activity, OD absorbance. inhibition, % at 20 µM. 110,000 compounds, 0.64% hits; in the data active = inhibition above about 50%;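 note: plate controls were vehicle for no effect and reference inhibitor for full effect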
# Starred values were filed as active, the others as inactive; / = not tested or not shown.
SMILES,Mac1 fbg enh,PLAP act,Mac1 fbg inh,HePTP inhibitor
O=C1c2[nH]nc(-c3ccccc3O)c2C(c2ccc(F)cc2)N1Cc1ccco1 (centres undefined),1.5,2.4*,2.7,-5.1
CC(=O)NC1=NC(=O)/C(=C/c2cc(C)n(-c3ccc(NC(C)=O)cc3)c2C)S1,/,/,/,-1.9
O=C(CSc1nc2ccccc2n1Cc1ccccc1)N/N=C/c1ccc([N+](=O)[O-])cc1,/,/,/,86.2*
Cc1cccc(C(=O)Nc2sc3c(c2C(=O)N2CCCCC2)CCCCC3)c1,/,/,/,-0.7
CCCCNS(=O)(=O)c1ccc2nc(SCC(=O)c3ccc(C#N)cc3)[nH]c2c1,-5.3,2*,-3.4,15.0
Cc1sc(NC(=O)c2cc(Cl)ccc2Cl)c(C#N)c1C,/,/,/,103.0*
O=C(COCC(=O)Nc1cccc(C(F)(F)F)c1)Nc1cccc(C(F)(F)F)c1,-3.6,1.2,8.9,/
Cc1ccc(S(=O)(=O)NC(C(=O)Oc2ccc3c(C(F)(F)F)cc(=O)oc3c2)c2ccccc2)cc1 (centres undefined),-6.3,/,57.3*,/
O=C(COc1ccc(Cl)cc1Cl)Nc1ccc(S(=O)(=O)Nc2ncccn2)cc1,/,/,/,7.4
CCOC(=O)c1c(-c2ccc(OC)c(OC)c2)csc1N,/,/,/,9.5
O=C(Nc1ncccc1O)c1cccc(S(=O)(=O)N2CCc3ccccc32)c1,0.2,2.5*,10.7,6.6
COc1cc(C(=O)N/C(=C/c2ccc(N(C)C)cc2)C(=O)Nc2ccc(C)cc2)cc(OC)c1OC,/,/,/,0.6
[O-][n+]1c2c(c3c4non(O)c4ccc31)CCCC2,-5.9,0.8,96.0*,/
CC1=CC(C)(C)N(S(=O)(=O)c2ccc(F)cc2)c2ccccc21,-0.9,0.6,18.6,/
CCC(C)C(NC(=O)c1ccccc1NC(=O)c1ccc(OC)cc1)C(=O)NCc1ccco1 (centres undefined),24.3,2.1*,6.2,0.1
O=C(CC(=O)Nc1cccc(C(F)(F)F)c1)Nc1cccc(C(F)(F)F)c1,/,/,/,98.8*
COc1ccccc1NC(=O)N(CCN(C)C)Cc1cc2cc(C)ccc2[nH]c1=O,-1.1,2*,-5.3,5.4
COc1cc(NS(=O)(=O)c2ccc(NC(=O)c3cccc(C)c3)cc2)ncn1,/,/,/,-8.5
CSc1ncc(Cl)c(C(=O)Nc2nnc(SC/C=C/c3ccccc3)s2)n1,-1.8,2.3*,18.3,/
C=CCN1C(=O)C(CC(=O)Nc2ccc(C)cc2)SC1=Nc1c(C)n(C)n(-c2ccccc2)c1=O (centres undefined),-2.0,2.1*,2.3,/
COC(=O)[C@H](CCSC)NC(=O)Nc1ccc(OC)cc1OC,0.5,0.8,-1.7,/
Cc1nc(NS(=O)(=O)c2ccc(Br)cc2)c2c3c(sc2n1)CCC3,-10.9,1.1,92.7*,/
COc1ccc(N2C(=O)CC(NCCCc3ccccc3)C2=O)cc1 (centres undefined),/,/,/,-1.7
O=C(NNC1=C(C(=O)C(F)(F)F)CCC1)c1ccc(Br)cc1,-10.4,1.7,97.3*,/
CC(=O)Nc1ccc2oc(-c3cccc(Cl)c3)nc2c1,/,/,/,-2.3
SMILES,Mac1 fbg enh,PLAP act,Mac1 fbg inh,HePTP inhibitor
COc1cccc(N2C(=O)/C(=C/c3cccc([N+](=O)[O-])c3)SC2=S)c1,/,/,/,-15.7
CCc1c(C)nc2cc(-c3ccc(OC)c(OC)c3)nn2c1NCC1CC1,-3.3,2*,3.9,/
C=CCNc1nc2c(c(=O)n(C)c(=O)n2C)n1CC,/,/,/,7.7
COc1ccc(OC)c(NC(=O)CN(Cc2ccccc2)S(=O)(=O)c2ccccc2)c1,/,/,/,-6.0
CCCOc1ccc(Cl)cc1/C=C(/C#N)c1nc2ccc(C)cc2[nH]1,/,/,/,4.2
O=C(Nc1nnc(-c2ccco2)s1)c1ccc(F)cc1,/,/,/,-14.6
CCOc1cccc(-c2nn3c(-c4cc(C)[nH]n4)nnc3s2)c1,0.3,2.4*,8.1,-8.8
Cc1nnc(NC(=O)c2sc3ccccc3c2Cl)s1,-5.1,1.4,69.9*,1.6
COc1cc(C)c(Cl)cc1S(=O)(=O)NCc1ccncc1,-8.6,1.5,83.9*,4.6
Cc1cc(C)c(S(=O)(=O)N(CC(=O)NCc2cccnc2)C2CCCCC2)c(C)c1,2.6,2.3*,-1.3,9.5
CCN(CC)C(=O)c1sc(NC(=O)c2cc(Cl)ccc2Cl)c(C#N)c1C,/,/,/,103.6*
O=C(O)CCC(=O)NCc1ccc(Cl)cc1,/,/,/,-13.3
O=S(=O)(Nc1ncnc2sc3c(c12)CCC3)c1ccc(Cl)s1,-10.2,1.4,86.8*,31.5
O=C(NCC(c1cccs1)N1CCOCC1)c1ccccc1NS(=O)(=O)c1ccc(Cl)c([N+](=O)[O-])c1 (centres undefined),-9.6,/,101.4*,/
S=C(Nc1ccccc1)N1N=CCC1c1ccccc1 (centres undefined),-4.2,0.9,72.5*,/
